Among the test systems are NCI-H23 lung; NCI-H226 lung; NCI-H322M lung; HOP-62 NSCLC; NCI-H460 lung; HOP-92 NSCLC; NCI-H522 lung; A549/ATCC NSCLC; 786-0 renal; COLO 205 colon; DU-145 prostate; K-562 leukemia; MALME-3M melanoma; MDA-MB-231 breast; RXF 393 renal; SF-268 CNS; SF-295 CNS; SF-539 CNS; UACC-257 melanoma; M14 melanoma.
Assay in all cases: NCI-60 one-dose screen, 48 h (100 = growth as untreated, 0 = no growth, -100 = all killed)
What all share (details): 10 µM unless noted

For eight compounds, growth results are on record in PubChem BioAssay (NCI).

About 83,000 compounds went through this panel and 20% of them were active in at least one assay; those are over-represented in the sample as a whole.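 Testing used 96-well plates and a 48-hour single-concentration exposure. Example: -40 means 40% of the starting cells died.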 A number with no mark means an inactive call. Activity calls are given as the source filed them. The calls were made as follows: active = growth percent below 10; inactive = the rest.

Take `Oc1ccc(N=Cc2ccc(OCc3ccccc3)cc2)cc1`: the growth was 95.5% in the assay on NCI-H23 lung; 102% in the assay on NCI-H226 lung; 93.8% in the assay on NCI-H322M lung; 109% in the assay on HOP-62 NSCLC; 104% with NCI-H460 lung; 97.5% in the assay on HOP-92 NSCLC. The growth in the assay on NCI-H522 lung was 90.8%; in the assay with A549/ATCC NSCLC it was 112%; with 786-0 renal, 99.4%; with COLO 205 colon, 103%; in the assay with DU-145 prostate, 108%; in the assay with K-562 leukemia, 120%. Further, the growth was 93.5% in the assay with MALME-3M melanoma; 92.5% in the assay with MDA-MB-231 breast; 99.2% with RXF 393 renal; 103% in the assay on SF-268 CNS; 92% with SF-295 CNS; 105% in the assay on SF-539 CNS. For the same compound, the values for the growth with UACC-257 melanoma and with M14 melanoma were 118% and 104%, respectively.

As to `OCCNc1ccccc1`, the growth in the assay on NCI-H23 lung is 95.6%; with NCI-H226 lung, 97.7%; with NCI-H322M lung it was 104%; in the assay on HOP-62 NSCLC, 105%; in the assay with NCI-H460 lung, 106%; with HOP-92 NSCLC it was 92.7%. Besides, the growth in the assay on NCI-H522 lung was 99.5%; in the assay with A549/ATCC NSCLC, 103%; in the assay with 786-0 renal it was 99.9%; with COLO 205 colon, 107%; in the assay with DU-145 prostate, 103%; in the assay with K-562 leukemia, 104%. For the same compound, the growth is 102% in the assay on MALME-3M melanoma; 104% with MDA-MB-231 breast; 109% in the assay on RXF 393 renal; 97.2% with SF-268 CNS; 108% in the assay on SF-295 CNS; 95.9% with SF-539 CNS. In addition, the growth in the assay with UACC-257 melanoma was 108%; in the assay with M14 melanoma, 97.8%.

In the case of `CC(=O)c1cccc(N(C)S(=O)(=O)c2ccc(C)cc2)c1`, the growth with NCI-H23 lung was 93%; in the assay with NCI-H226 lung, 95.7%; in the assay with NCI-H322M lung it was 90.4%; in the assay with HOP-62 NSCLC, 92.8%; with NCI-H460 lung it was 104%; in the assay on HOP-92 NSCLC, 72.3%. Further, the growth in the assay on NCI-H522 lung was 82.9%; in the assay with A549/ATCC NSCLC, 95.9%; in the assay with 786-0 renal it was 94%; with COLO 205 colon, 116%; with DU-145 prostate, 98.2%; in the assay on K-562 leukemia, 47.8%. Besides, the growth in the assay with MALME-3M melanoma is 84%; with MDA-MB-231 breast it was 93.1%; in the assay with RXF 393 renal, 116%; with SF-268 CNS, 93%; in the assay with SF-295 CNS it was 93.2%; with SF-539 CNS, 79.1%. Moreover, the growth in the assay with UACC-257 melanoma was 94.7%; in the assay with M14 melanoma, 77.6%.

Take `Cc1cc(CO)c(O)c(CO)c1`: the growth with NCI-H23 lung was 121%; with NCI-H226 lung, 115%; in the assay on NCI-H322M lung, 98.7%; with HOP-62 NSCLC, 107%; with NCI-H460 lung it was 107%; in the assay on HOP-92 NSCLC, 96.4%. The growth was 84.4% in the assay on NCI-H522 lung; 103% with A549/ATCC NSCLC; 107% in the assay on 786-0 renal; 114% with COLO 205 colon; 115% with DU-145 prostate; 87.3% in the assay with K-562 leukemia. Also, the growth is 104% in the assay on MALME-3M melanoma; 108% with MDA-MB-231 breast; 112% with RXF 393 renal; 105% in the assay on SF-268 CNS; 109% with SF-295 CNS; 110% with SF-539 CNS. Further, the results for the growth with UACC-257 melanoma and with M14 melanoma were 95.8% and 97.6%, respectively.

As for `CCC(=O)C1C(=O)c2ccccc2C1=O`, the growth in the assay on NCI-H23 lung was 101%; in the assay on NCI-H226 lung, 104%; in the assay with NCI-H322M lung, 102%; with HOP-62 NSCLC, 99%; in the assay with NCI-H460 lung, 115%; in the assay on HOP-92 NSCLC, 85.8%. Besides, the growth in the assay with NCI-H522 lung was 86.6%; with A549/ATCC NSCLC it was 113%; with 786-0 renal, 107%; in the assay with COLO 205 colon it was 122%; in the assay with DU-145 prostate it was 113%; in the assay on K-562 leukemia, 63.7%. Besides, the growth in the assay on MALME-3M melanoma is 96.8%; in the assay with MDA-MB-231 breast, 89.8%; in the assay with RXF 393 renal, 120%; in the assay with SF-268 CNS it was 101%; in the assay with SF-295 CNS, 96.9%; with SF-539 CNS, 106%. Moreover, the growth in the assay with UACC-257 melanoma was 110%; in the assay with M14 melanoma it was 111%.

As for `COc1cccc(C(=O)O)c1OC`, the growth was 109% in the assay with NCI-H23 lung; 89.8% in the assay with NCI-H226 lung; 95.6% in the assay with NCI-H322M lung; 89.4% with HOP-62 NSCLC; 101% in the assay with NCI-H460 lung; 92.5% in the assay on HOP-92 NSCLC. In addition, the growth with NCI-H522 lung was 87.2%; in the assay with A549/ATCC NSCLC, 98.1%; with 786-0 renal it was 96%; in the assay with COLO 205 colon, 101%; with DU-145 prostate, 111%; in the assay with K-562 leukemia, 107%. For the same compound, the growth with MALME-3M melanoma is 103%; with MDA-MB-231 breast, 99.2%; in the assay with RXF 393 renal it was 115%; in the assay with SF-268 CNS, 105%; with SF-295 CNS, 87.5%; in the assay with SF-539 CNS, 96.4%. Besides, the growth with UACC-257 melanoma is 97.6%; with M14 melanoma it was 103%.

Consider `CCOC(=O)c1ccc(NC(=O)Nc2nccs2)cc1`, for which the growth in the assay on NCI-H23 lung is 19.4%; in the assay on NCI-H226 lung, 19.9%; with NCI-H322M lung it was 41.3%; with HOP-62 NSCLC, 20.6%; in the assay with NCI-H460 lung it was -44.2% (active); in the assay with HOP-92 NSCLC, -7.86% (active). In addition, the growth in the assay on NCI-H522 lung is -43.5% (active); with A549/ATCC NSCLC, 10.6%; in the assay with 786-0 renal, -7.93% (active); with COLO 205 colon, -82.9% (active); in the assay on DU-145 prostate, -26.3% (active); in the assay on K-562 leukemia it was -3.89% (active). Moreover, the growth is 39.4% with MALME-3M melanoma; 8.88% (active) in the assay on MDA-MB-231 breast; -21.2% (active) in the assay with RXF 393 renal; 0.081% (active) in the assay with SF-268 CNS; 9.16% (active) in the assay on SF-295 CNS; -50.1% (active) with SF-539 CNS. For the same compound, the growth in the assay on UACC-257 melanoma was 45.5%; in the assay on M14 melanoma it was 4.57% (active).

As for `S=C(NCc1ccccc1)N1CCC(CCCC2CCN(C(=S)NCc3ccccc3)CC2)CC1`, the growth is 90% in the assay with NCI-H23 lung; 91.4% in the assay with NCI-H226 lung; 118% in the assay with NCI-H322M lung; 97.2% with HOP-62 NSCLC; 106% with NCI-H460 lung; 77.5% in the assay with HOP-92 NSCLC. For the same compound, the growth in the assay with NCI-H522 lung was 80.2%; with A549/ATCC NSCLC, 95.5%; in the assay with 786-0 renal, 101%; in the assay with COLO 205 colon it was 110%; in the assay on DU-145 prostate it was 105%; with K-562 leukemia, 69.9%. Moreover, the growth in the assay on MALME-3M melanoma is 104%; with MDA-MB-231 breast, 99.2%; in the assay with RXF 393 renal it was 107%; with SF-268 CNS, 93%; in the assay on SF-295 CNS, 97.7%; in the assay on SF-539 CNS it was 99.1%. Also, the growth in the assay on UACC-257 melanoma and in the assay on M14 melanoma was 100% throughout.
